In PubChem BioAssay (Tox21):
Inconclusive results are not listed. A number with no mark means an inactive call. The call rests on the fitted dose curve; in most records, active means well fitted cell-killing curve with a large enough effect in the repeat runs; inconclusive means weak or mixed curves, or effect the other way; inactive means flat fitted curve, though single readings scatter.

Test: qHTS RealTime-Glo MT Cell Viability Assay in HEK293 cells - 32 hour (AID 1224868); further: top concentration of the series differs between compounds; nearly all actives have a fitted effect of over 50% in size
Details: RealTime-Glo luminescence; series mostly up to 76.8 µM; activity change, negative = cytotoxic: at the top concentration
Excerpt: National Center for Advancing Translational Sciences [NCATS]
NIH Chemical Genomics Center [NCGC]
U.S. Environmental Protection Agency [EPA]
National Institutes of Environmental Health Sciences [NIEHS]
National Toxicology Program [NTP]
U.S. Food and Drug Administration [FDA]
Measure of cell viability is critical in the cell-base assay. Analysis of cell viability is necessary for the characterization of cell responses to cytotoxic drugs and environmental stress. A RealTime-Glo MT Cell Viability Assay to monitor cell viability in real time of continues cell culture during 40 hours of compound treatment was used to screen Tox21 10K library compounds in Hek293 cells. The RealTime-Glo MT Cell Viability Assay is a nonlytic, homogeneous, bioluminescent method to measure cell viability in real time using a simple, plate-based method. The assay involves adding NanoLuc luciferase and a cell-permeant prosubstrate to cells in culture. Viable cells reduce the proprietary prosubstrate to generate a substrate for NanoLuc luciferase. This substrate diffuses from cells into the surrounding culture medium, where it is rapidly used by the NanoLuc Enzyme to produce a luminescent signal. The signal correlates with the number of viable cells, making the assay well suited for cytotoxicity studies.
Tox21 Assay Protocol Summary:
The mixture of Hek293 cell suspension and reagents were dispensed at 600cells/6 ul/well in 1536-well tissue culture treated black solid bottom plates using a Multidrop dispenser. After the assay plates were incubated at a 37 C/5% CO2 incubator for 5 hours, 23 nL of compounds dissolved in DMSO, positive and negative controls was transferred to the assay plate by a pintool work station. The plates were incubated at 37 C for 40 hours. The luminescence intensity were measured at 0h, 8h, 16h, 24h, 32h and 40h time points using ViewLux plate reader during compound treatment.
On the % scale 0 is the no-effect control and ±100 the full control effect.

Row | SMILES | activity change, negative = cytotoxic
1 | COc1ccc(Cl)cc1C | 29.7%
2 | NCC1CCC(C(=O)Oc2ccc(CCC(=O)O)cc2)CC1 (stereo not given) | 9.14% [at 35.3 µM]
3 | Cc1ccc(N)nc1 | 3.78%
4 | CC(=O)Nc1ccc(S(=O)(=O)Nc2cc(C)on2)cc1 | 2.25% [at 35.3 µM]
5 | COC(=O)c1ccc(NC(C)=O)cc1OC | -0.28% [at 35.3 µM]
6 | COc1cc(OC)cc(OC)c1 | 1.49% [at 35.3 µM]
7 | O=CN1CCCCC1 | 1.53%
8 | C=CCN1CCc2nc(N)sc2CC1 | 10.7% [at 35.3 µM]
9 | N#CC1(N)CCCCC1 | 8.14%
10 | CC(=O)SCC(CC(=O)c1ccc(C)cc1)C(=O)O (stereo not given) | 1.12% [at 35.3 µM]
11 | NNC(=O)OCc1ccccc1 | -1.55%
12 | COc1cc(C(=O)NC2CCCNC2)cc(OC)c1OC (stereo not given) | 0.755% [at 35.3 µM]
13 | O=Cc1ccc(C(=O)O)cc1 | 3.43%
14 | CC(C)(C)c1ccc(C(=O)CCCCl)cc1 | 2.66% [at 35.3 µM]
15 | CC(=O)OC/C=C(/C)CCC=C(C)C | 1.58%
16 | Cc1ccc(OC(=O)CC(C)C)cc1 | 3.51%
17 | Cc1cc2c(cc1CC(=O)c1sccc1S(=O)(=O)Nc1onc(C)c1Cl)OCO2 | 4.03% [at 35.3 µM]
18 | COc1cc(S(N)(=O)=O)cc(C(=O)O)c1OC | 1.66% [at 35.3 µM]
19 | C/C=C(\C)C=O | 8.86%
20 | COC(=O)c1ccc(C(=O)O)cc1 | 4.06%

Row | SMILES | activity change, negative = cytotoxic
21 | C[n+]1ccccc1/C=N/O | 2.48% [at 35.3 µM]
22 | C=COCCCCO | 4.53%
23 | CNC(=O)c1c(I)c(NC(C)=O)c(I)c(C(=O)O)c1I | 3.87% [at 35.3 µM]
24 | Cc1ccc(O)c(C(=O)c2ccccc2)c1 | -9.31%
25 | C=CC(C)(CCC=C(C)C)OC(=O)C(C)C (stereo not given) | 1.89%
26 | CCCC(=O)OC | -3.64%
27 | C=CCCCCCCCCOC(C)=O | 0.987%
28 | CC[N+](C)(CC)CC | 12.9%
29 | C=CCn1cc[n+](C)c1 | -7.45%
30 | CN(C)CCc1c[nH]c2ccc(C[C@H]3COC(=O)N3)cc12 | 4.46% [at 35.3 µM]
31 | CCCC(=O)CC | 8.83%
32 | CC(C)(C)OC=O | 12%
33 | CNC(C)=O | 3.42%
34 | CCCCNCC | -4.8%
35 | Clc1ccc2c(c1)Nc1ccccc1S2 | -20% [at 35.3 µM]
36 | CC(=O)SC[C@@H](C)C(=O)N1CCC[C@H]1C(=O)N[C@@H](Cc1ccccc1)C(=O)O | 3.35% [at 35.3 µM]
37 | O=C1c2ccccc2C(=O)N1CO | -8.35%
38 | CC(C)(Sc1cc(C(C)(C)C)c(O)c(C(C)(C)C)c1)Sc1cc(C(C)(C)C)c(O)c(C(C)(C)C)c1 | 0.0908% [at 35.3 µM]
39 | C=CCOC(=O)CCCCCCCC | 16.5%
40 | CC(C)(C)C(=O)CC(=O)C(C)(C)C | -15.4%
